# Article PMC7862700, “An all-to-all approach to the identification of sequence-specific readers for epigenetic DNA modifications on cytosine”
# What was measured:
# Test in all cases: DAPPL (digital affinity profiling via proximity ligation, sequencing); 10 mM Tris-HCl pH 7.5, 50 mM NaCl, 1 mM DTT, 4% glycerol, room temperature, 30 min; GST-TFs on glutathione beads, 16-mer random dsDNA library, 0.1% formaldehyde crosslink after washing; high values mean tight binding
# FLI1 = molecular target: T1, FLI1 (Homo sapiens, UniProt Q01543 1-452); details: protein: recombinant; tags: N-terminal GST; dsDNA, one strand shown
# T1 sequence: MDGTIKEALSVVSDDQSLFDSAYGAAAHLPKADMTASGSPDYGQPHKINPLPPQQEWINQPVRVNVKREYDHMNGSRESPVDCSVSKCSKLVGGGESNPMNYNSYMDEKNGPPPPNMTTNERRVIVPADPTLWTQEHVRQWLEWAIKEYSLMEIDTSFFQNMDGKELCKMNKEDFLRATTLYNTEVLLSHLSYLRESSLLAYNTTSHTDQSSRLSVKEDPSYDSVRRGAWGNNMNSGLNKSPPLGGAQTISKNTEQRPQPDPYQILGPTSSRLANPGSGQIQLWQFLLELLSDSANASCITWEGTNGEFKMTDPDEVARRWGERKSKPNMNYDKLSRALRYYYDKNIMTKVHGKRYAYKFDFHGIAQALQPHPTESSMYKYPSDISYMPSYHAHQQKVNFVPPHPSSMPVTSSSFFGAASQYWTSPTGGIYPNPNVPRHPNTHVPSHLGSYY
# Summary of the method: (§1)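 After expression in yeast as GST fusions, human transcription factors were bound to glutathione beads, DNA-barcoded and mixed with a tag-only sample. The pools were incubated with 200 nmole of a 16-mer random double-stranded DNA library in Tris/NaCl/DTT/glycerol buffer (30 min, room temperature), washed and crosslinked with 0.1% formaldehyde. Proximity ligation with BsaI/T4 ligase ran for 1 h at 37 °C, before PCR amplification and sequencing on an Illumina NextSeq500. Binding signal is a hexamer's read frequency for a factor divided by its frequency for the tag-only sample.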
# ELK1 = molecular target: T2, ELK1 (Homo sapiens, UniProt P19419 1-428); details: protein: recombinant; tags: N-terminal GST; dsDNA, one strand shown
# T2 sequence: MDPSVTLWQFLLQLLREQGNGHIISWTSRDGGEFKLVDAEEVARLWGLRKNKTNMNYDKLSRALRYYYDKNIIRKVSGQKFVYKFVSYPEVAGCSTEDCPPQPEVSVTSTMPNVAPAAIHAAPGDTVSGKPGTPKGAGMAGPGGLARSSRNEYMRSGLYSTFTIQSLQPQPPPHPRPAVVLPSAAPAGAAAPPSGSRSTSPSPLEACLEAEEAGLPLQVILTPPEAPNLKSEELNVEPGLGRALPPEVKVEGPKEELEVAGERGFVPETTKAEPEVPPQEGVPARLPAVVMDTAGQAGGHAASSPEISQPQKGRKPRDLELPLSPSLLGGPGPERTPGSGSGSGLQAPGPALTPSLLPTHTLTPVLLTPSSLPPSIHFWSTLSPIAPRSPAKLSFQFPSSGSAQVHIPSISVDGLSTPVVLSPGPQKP
# Summary of the method: as §1
# GABPA = molecular target: T3, GABPA (Homo sapiens, UniProt Q06546 1-454); details: protein: recombinant; tags: N-terminal GST; dsDNA, one strand shown
# T3 sequence: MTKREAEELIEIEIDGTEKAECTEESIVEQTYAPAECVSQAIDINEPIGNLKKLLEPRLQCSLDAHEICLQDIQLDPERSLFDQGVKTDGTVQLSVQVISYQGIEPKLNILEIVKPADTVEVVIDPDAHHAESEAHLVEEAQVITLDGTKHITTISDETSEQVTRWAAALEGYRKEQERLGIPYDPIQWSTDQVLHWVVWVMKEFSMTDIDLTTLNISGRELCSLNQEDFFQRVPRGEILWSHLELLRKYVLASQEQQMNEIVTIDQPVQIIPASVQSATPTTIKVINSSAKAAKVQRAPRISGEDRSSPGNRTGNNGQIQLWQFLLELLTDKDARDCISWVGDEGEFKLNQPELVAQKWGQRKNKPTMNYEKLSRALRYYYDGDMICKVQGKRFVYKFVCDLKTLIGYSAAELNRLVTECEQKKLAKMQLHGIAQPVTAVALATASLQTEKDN
# Summary of the method: as §1
# ERG = molecular target: T4, ERG (Homo sapiens, UniProt P11308 1-479); details: protein: recombinant; tags: N-terminal GST; dsDNA, one strand shown
# T4 sequence: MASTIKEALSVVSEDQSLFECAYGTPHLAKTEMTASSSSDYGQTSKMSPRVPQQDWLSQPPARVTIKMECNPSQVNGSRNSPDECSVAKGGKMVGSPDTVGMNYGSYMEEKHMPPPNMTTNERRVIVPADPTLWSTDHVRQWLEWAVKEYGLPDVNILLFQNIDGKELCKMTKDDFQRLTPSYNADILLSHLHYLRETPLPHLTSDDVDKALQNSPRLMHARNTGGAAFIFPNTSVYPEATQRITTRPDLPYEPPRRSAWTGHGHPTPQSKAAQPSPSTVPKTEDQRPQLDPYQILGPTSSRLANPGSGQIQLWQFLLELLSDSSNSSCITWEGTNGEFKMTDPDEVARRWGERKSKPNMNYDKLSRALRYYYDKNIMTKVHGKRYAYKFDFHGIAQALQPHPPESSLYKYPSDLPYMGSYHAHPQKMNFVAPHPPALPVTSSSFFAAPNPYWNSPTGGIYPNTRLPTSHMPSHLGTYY
# Summary of the method: as §1
# ELF1 = ELF1 (Homo sapiens, UniProt P32519 1-619); details: protein: recombinant; tags: N-terminal GST; dsDNA, one strand shown
# Summary of the method: as §1
# EHF = molecular target: T5, EHF (Homo sapiens, UniProt Q9NZC4 1-300); details: protein: recombinant; tags: N-terminal GST; dsDNA, one strand shown
# T5 sequence: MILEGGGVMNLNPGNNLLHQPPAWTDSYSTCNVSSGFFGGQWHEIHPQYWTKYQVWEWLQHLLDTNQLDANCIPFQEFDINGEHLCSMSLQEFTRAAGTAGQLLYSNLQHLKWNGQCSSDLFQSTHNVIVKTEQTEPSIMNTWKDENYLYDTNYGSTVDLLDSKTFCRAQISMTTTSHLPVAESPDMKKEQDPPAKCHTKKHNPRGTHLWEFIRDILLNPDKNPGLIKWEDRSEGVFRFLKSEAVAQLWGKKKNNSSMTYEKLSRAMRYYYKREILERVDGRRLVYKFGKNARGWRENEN
# Summary of the method: as §1
# SPI1 = SPI1 (Homo sapiens, UniProt P17947 1-270); details: protein: recombinant; tags: N-terminal GST; dsDNA, one strand shown
# Summary of the method: as §1
# SPIB = SPIB (Homo sapiens, UniProt Q01892 1-262); details: protein: recombinant; tags: N-terminal GST; dsDNA, one strand shown
# Summary of the method: as §1
# ELK3 = molecular target: T6, ELK3 (Homo sapiens, UniProt P41970 1-407); details: protein: recombinant; tags: N-terminal GST; dsDNA, one strand shown
# T6 sequence: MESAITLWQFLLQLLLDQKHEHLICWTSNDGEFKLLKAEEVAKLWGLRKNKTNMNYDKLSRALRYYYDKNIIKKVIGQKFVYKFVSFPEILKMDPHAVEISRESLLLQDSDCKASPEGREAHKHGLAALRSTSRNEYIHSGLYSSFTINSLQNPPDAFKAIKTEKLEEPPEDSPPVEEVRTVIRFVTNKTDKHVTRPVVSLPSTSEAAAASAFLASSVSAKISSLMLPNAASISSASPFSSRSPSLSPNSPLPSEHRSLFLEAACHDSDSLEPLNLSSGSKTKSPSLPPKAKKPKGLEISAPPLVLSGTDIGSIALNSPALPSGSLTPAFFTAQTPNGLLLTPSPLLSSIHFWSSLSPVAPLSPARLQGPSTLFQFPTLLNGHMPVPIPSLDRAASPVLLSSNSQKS
# Summary of the method: as §1
# FEV = molecular target: T7, FEV (Homo sapiens, UniProt Q99581 1-238); details: protein: recombinant; tags: N-terminal GST; dsDNA, one strand shown
# T7 sequence: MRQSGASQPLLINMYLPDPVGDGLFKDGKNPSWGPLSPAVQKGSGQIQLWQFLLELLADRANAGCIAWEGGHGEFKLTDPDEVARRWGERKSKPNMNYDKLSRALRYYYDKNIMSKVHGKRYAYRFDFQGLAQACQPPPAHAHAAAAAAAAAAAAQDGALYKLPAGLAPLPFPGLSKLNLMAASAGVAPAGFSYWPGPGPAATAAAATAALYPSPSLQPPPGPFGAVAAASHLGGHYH
# Summary of the method: as §1
# ETV5 = ETV5 (Homo sapiens, UniProt P41161 1-510); details: protein: recombinant; tags: N-terminal GST; dsDNA, one strand shown
# Summary of the method: as §1
# HSF1 = HSF1 (Homo sapiens, UniProt Q00613 1-529); details: protein: recombinant; tags: N-terminal GST; chain copies: 3; dsDNA, one strand shown
# Summary of the method: as §1
# SPIC = molecular target: T8, SPIC (Homo sapiens, UniProt Q8N5J4 1-248); details: protein: recombinant; tags: N-terminal GST; dsDNA, one strand shown
# T8 sequence: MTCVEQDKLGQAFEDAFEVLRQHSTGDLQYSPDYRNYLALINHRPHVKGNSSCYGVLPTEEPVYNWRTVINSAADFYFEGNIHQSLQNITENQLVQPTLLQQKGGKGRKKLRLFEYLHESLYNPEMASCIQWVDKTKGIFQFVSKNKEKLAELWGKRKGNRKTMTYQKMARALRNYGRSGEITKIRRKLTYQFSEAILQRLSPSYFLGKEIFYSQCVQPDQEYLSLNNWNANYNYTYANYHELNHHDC
# Summary of the method: as §1
# ELF4 = ELF4 (Homo sapiens, UniProt Q99607 1-663); details: protein: recombinant; tags: N-terminal GST; dsDNA, one strand shown
# Summary of the method: as §1
# ELK4 = molecular target: T9, ELK4 (Homo sapiens, UniProt P28324-2 1-405); details: protein: recombinant; tags: N-terminal GST; dsDNA, one strand shown
# T9 sequence: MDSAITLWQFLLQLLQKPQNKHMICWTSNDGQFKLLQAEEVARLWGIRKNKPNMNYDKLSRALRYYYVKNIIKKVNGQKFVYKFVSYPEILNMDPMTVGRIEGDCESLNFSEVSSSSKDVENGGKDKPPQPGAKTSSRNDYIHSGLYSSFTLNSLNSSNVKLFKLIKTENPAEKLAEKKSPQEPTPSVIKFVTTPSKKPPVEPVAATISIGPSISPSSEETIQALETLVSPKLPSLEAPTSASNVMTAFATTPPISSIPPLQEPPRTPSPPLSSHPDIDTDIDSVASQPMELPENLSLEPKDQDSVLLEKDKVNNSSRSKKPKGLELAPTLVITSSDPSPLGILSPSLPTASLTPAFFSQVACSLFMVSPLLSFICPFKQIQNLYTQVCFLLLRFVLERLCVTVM
# Summary of the method: as §1
# ETV2 = molecular target: T10, ETV2 (Homo sapiens, UniProt O00321 1-342); details: protein: recombinant; tags: N-terminal GST; dsDNA, one strand shown
# T10 sequence: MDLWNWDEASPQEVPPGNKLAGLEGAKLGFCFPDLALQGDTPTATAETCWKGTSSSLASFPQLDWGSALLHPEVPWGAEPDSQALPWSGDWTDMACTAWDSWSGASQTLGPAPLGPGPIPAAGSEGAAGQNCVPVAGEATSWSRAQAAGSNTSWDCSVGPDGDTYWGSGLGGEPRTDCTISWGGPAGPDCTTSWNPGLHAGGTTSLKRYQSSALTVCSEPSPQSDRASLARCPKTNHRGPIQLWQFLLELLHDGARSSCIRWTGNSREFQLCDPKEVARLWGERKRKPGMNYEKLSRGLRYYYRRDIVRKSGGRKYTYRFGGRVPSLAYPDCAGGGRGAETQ
# Summary of the method: as §1
# ELF3 = molecular target: T11, ELF3 (Homo sapiens, UniProt P78545 1-371); details: protein: recombinant; tags: N-terminal GST; dsDNA, one strand shown
# T11 sequence: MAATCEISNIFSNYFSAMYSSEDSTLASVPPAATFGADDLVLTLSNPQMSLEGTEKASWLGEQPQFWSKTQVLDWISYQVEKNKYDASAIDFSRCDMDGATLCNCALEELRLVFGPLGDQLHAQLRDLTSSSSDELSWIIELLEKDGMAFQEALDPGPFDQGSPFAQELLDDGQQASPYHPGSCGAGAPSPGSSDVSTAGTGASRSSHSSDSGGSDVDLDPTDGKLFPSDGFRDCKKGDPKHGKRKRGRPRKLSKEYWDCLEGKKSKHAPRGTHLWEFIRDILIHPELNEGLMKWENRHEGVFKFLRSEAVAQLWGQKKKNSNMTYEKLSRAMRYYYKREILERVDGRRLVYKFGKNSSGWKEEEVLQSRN
# Summary of the method: as §1
# CRX = CRX (Homo sapiens, UniProt O43186 1-299); details: protein: recombinant; tags: N-terminal GST; dsDNA, one strand shown
# Summary of the method: as §1
# ETV1 = ETV1 (Homo sapiens, UniProt P50549 1-477); details: protein: recombinant; tags: N-terminal GST; dsDNA, one strand shown
# Summary of the method: as §1
# Sequence of HSF1 (Q00613 whole entry): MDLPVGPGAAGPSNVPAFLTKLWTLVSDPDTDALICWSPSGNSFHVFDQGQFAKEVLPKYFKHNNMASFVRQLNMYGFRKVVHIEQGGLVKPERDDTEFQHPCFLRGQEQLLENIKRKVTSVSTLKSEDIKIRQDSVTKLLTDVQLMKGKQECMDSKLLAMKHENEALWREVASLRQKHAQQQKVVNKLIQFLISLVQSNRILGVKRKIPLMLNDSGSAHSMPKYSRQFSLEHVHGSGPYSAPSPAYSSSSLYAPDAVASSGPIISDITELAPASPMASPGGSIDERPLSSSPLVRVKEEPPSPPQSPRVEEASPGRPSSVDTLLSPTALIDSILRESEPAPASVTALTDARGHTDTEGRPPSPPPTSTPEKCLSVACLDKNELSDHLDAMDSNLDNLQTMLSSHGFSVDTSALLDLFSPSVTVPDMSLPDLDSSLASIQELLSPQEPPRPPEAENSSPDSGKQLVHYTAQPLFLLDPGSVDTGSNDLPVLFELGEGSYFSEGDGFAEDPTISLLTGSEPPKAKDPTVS
# Sequence of SPIB (Q01892 whole entry): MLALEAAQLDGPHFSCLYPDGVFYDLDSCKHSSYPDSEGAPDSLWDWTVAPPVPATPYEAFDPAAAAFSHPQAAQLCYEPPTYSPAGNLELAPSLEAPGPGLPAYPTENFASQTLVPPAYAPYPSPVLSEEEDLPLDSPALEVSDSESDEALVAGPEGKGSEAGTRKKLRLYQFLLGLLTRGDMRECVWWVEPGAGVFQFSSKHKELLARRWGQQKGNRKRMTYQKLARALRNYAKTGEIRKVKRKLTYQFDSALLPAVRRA
# Sequence of ETV5 (P41161 whole entry): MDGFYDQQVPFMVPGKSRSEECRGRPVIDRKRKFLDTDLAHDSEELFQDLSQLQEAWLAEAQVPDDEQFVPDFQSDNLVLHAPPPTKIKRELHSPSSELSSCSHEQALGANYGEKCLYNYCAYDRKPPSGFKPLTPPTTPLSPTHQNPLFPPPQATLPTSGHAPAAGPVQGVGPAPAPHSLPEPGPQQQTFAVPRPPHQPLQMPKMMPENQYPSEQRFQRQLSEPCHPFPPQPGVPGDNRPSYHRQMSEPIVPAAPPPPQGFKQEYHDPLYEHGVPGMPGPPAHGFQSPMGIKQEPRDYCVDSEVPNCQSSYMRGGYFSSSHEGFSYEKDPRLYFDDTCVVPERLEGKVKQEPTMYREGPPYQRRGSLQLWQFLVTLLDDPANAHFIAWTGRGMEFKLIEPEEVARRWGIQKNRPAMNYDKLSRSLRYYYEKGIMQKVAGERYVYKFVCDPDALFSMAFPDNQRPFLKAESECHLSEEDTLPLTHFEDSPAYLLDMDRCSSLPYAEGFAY
# Sequence of ETV1 (P50549 whole entry): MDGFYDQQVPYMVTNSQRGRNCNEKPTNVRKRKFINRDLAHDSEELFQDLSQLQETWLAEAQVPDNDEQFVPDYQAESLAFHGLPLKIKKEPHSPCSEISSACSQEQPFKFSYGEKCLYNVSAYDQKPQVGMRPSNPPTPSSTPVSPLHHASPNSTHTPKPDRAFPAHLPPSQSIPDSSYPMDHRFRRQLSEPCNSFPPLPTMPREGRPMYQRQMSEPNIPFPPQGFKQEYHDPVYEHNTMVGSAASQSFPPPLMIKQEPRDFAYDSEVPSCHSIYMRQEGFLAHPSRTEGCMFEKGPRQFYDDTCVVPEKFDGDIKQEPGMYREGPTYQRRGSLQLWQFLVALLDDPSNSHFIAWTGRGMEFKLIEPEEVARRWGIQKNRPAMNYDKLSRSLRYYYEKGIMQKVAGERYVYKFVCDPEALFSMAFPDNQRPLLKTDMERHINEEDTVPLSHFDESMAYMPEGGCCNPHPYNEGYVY
# Sequence of ELF1 (P32519 whole entry): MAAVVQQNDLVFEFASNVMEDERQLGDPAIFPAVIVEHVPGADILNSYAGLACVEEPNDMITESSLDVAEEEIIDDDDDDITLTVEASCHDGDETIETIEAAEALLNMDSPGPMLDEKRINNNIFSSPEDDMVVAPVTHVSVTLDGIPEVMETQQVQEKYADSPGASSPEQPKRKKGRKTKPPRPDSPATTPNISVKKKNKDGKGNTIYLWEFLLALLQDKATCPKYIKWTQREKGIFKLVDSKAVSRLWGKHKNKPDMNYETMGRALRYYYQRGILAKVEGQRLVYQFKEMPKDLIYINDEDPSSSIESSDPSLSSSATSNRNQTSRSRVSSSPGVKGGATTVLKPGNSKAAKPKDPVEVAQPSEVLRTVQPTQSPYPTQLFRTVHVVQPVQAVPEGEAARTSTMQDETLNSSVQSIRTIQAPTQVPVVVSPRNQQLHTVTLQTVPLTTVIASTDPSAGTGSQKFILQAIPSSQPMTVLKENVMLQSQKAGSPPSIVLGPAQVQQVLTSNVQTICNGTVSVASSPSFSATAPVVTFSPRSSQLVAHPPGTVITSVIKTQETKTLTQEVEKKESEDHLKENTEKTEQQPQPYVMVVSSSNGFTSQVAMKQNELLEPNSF
# Sequence of CRX (O43186 whole entry): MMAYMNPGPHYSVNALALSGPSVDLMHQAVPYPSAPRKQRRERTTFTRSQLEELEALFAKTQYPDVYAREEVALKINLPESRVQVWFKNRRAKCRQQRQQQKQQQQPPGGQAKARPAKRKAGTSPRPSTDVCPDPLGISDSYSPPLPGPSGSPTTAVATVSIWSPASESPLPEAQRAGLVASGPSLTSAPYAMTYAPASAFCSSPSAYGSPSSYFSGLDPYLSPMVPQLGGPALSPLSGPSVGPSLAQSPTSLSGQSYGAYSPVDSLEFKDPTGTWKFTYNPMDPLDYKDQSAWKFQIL
# Sequence of ELF4 (Q99607 whole entry): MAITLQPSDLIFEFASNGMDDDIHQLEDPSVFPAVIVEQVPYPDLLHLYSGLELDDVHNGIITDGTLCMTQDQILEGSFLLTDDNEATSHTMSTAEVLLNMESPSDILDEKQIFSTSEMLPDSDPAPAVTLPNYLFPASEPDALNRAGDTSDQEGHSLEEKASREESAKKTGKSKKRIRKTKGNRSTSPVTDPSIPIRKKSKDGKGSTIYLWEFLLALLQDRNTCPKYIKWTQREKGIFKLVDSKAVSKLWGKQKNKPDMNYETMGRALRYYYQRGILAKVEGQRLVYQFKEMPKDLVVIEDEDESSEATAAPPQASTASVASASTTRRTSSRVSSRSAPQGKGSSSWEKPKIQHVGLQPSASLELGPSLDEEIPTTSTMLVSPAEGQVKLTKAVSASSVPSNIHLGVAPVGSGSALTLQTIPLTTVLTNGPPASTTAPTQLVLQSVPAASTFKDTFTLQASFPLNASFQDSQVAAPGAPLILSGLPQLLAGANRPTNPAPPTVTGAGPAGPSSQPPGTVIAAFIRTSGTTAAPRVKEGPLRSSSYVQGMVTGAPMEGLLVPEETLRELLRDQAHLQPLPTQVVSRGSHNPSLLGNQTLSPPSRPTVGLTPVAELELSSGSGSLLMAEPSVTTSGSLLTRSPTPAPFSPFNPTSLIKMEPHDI
sequence,measurement,setting,value
TACGTT,binding signal,FLI1,"1.29 fold enrichment (6-mer frequency, TF over GST control)"
same,binding signal,ELK1,"1.26 fold enrichment (6-mer frequency, TF over GST control)"
same,binding signal,GABPA,"1.4 fold enrichment (6-mer frequency, TF over GST control)"
same,binding signal,ERG,"1.31 fold enrichment (6-mer frequency, TF over GST control)"
same,binding signal,ELF1,"1.29 fold enrichment (6-mer frequency, TF over GST control)"
same,binding signal,EHF,"1.24 fold enrichment (6-mer frequency, TF over GST control)"
same,binding signal,SPI1,"1.25 fold enrichment (6-mer frequency, TF over GST control)"
same,binding signal,SPIB,"1.33 fold enrichment (6-mer frequency, TF over GST control)"
same,binding signal,ELK3,"1.35 fold enrichment (6-mer frequency, TF over GST control)"
same,binding signal,FEV,"1.35 fold enrichment (6-mer frequency, TF over GST control)"
same,binding signal,ETV5,"1.33 fold enrichment (6-mer frequency, TF over GST control)"
same,binding signal,HSF1,"1.24 fold enrichment (6-mer frequency, TF over GST control)"
same,binding signal,SPIC,"1.47 fold enrichment (6-mer frequency, TF over GST control)"
same,binding signal,ELF4,"1.23 fold enrichment (6-mer frequency, TF over GST control)"
same,binding signal,ELK4,"1.29 fold enrichment (6-mer frequency, TF over GST control)"
same,binding signal,ETV2,"1.27 fold enrichment (6-mer frequency, TF over GST control)"
same,binding signal,ELF3,"1.12 fold enrichment (6-mer frequency, TF over GST control)"
same,binding signal,CRX,"1.34 fold enrichment (6-mer frequency, TF over GST control)"
same,binding signal,ETV1,"1.29 fold enrichment (6-mer frequency, TF over GST control)"
